The values below come from PubChem BioAssay (EPA / NIEHS).

Records with an inconclusive call do not appear. Activity calls are given as the source filed them. How the source made its calls, unless noted: active means hit-call score of the fitted dose curve at least 0.9, where 1 is the maximum; inconclusive means response in the unintended direction; inactive means score below 0.9.

Assay [1] in a line: Tanguay_ZF_120hpf_ActivityScore_legacy: (Legacy) Oregon State University Tanguay Lab 120 Hour Post-fertilization zebrafish Assay Score for Activity (AID 2283742).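 On AC50: static exposure from 6 hpf until 120 hpf at 28 °C.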 Put shortly:
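Tropical 5D wild-type zebrafish embryos, dechorionated with pronase at 4 hpf, were exposed singly from 6 hpf to 120 hpf statically at 28C in 0.64% DMSO. Malformations and mortality were scored as binary by brightfield, with the activity score combining 18 morphology components.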

Assay [2] concerns Thyroperoxidase (TPO), gene 445522. Nature of the assay: CCTE_Simmons_GUA_TPO: CCTE's Guaiacol Assay for Thyroperoxidase (TPO) Inhibition, Simmons Lab (AID 2283750). The gist of the method: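 Porcine thyroid microsomes (25 ug) in 200mM potassium phosphate, preincubated 30 s at 37C with compound (8 concentrations, 5 nM–87.5 uM) and 35mM guaiacol; 1mM H2O2 starts reaction. Absorbance change at 450nm over first 80 s; loss of signal versus DMSO, three replicates.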

Assay [3] has as its target Luciferin 4-monooxygenase (Photinus pyralis) (UniProt P08659). The assay is described as follows: CCTE_Simmons_QuantiLum_inhib_2: CCTE's Firefly Luciferase Inhibition Assay, Simmons Lab (AID 2283767).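 On AC50: potency for inhibitors that lower luciferase luminescence relative to DMSO.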 The gist of the method:
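Cell-free recombinant firefly luciferase (5 ng/well) in 200mM potassium phosphate with 1 mg/ml BSA, 30 min at 37C with 8 concentrations from 5 nM to 87.5 uM [final], 0.5% DMSO. Luminescence read after D-luciferin (150uM)/dATP (147uM) reagent injection, pH 7.8; triplicates.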

Assay [4] is described as follows: ACEA_AR_agonist_AUC_viability: ACEA Biosciences xCELLigence Real-Time Cell Analysis on Androgen Receptor Agonism for Viability (AID 2283775).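 On AC50: viability read 80 hours after compound addition.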 Put shortly:
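Real-time impedance tracking of 22Rv1 growth, readings every 5 min for 5 h then hourly; area-under-curve viability endpoint at 80 hours, relative to DMSO. Compounds at eight concentrations, 1:4 steps, top 100 uM, n = 2.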

Assay [5] is described as follows: ACEA_AR_antagonist_AUC_viability: ACEA Biosciences xCELLigence Real-Time Cell Analysis on Androgen Receptor Antagonism for Viability (AID 2283776).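 Further: 22Rv1 human prostate cancer cells growing on impedance electrode plates; hits lower the growth signal relative to DMSO meaning cytotoxicity.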 Put shortly:
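Real-time electrical impedance tracks 22Rv1 proliferation after continuous compound exposure (top 100 uM final, 1:4 steps, 8 concentrations). The 80 h area-under-curve serves as the cytotoxicity readout relative to DMSO.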

Assay [6] can be described thus: CEETOX_H295R_MTT_cell_viability: Viability Assessment in the CeeTox HT-H295R MTT Assay (AID 2283718; active means hit-call score of the fitted dose curve at least 0.9, where 1 is the maximum; inactive means score below 0.9). The gist of the method:
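H295R cells prestimulated 48 h with 10 uM forskolin, then exposed 48 h to test chemical (0.1% DMSO final). Viability by MTT (0.5 mg/ml, 4 h, 37 C), absorbance 570/650 nm; percent change versus DMSO, bidirectional fit.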

The nature of assay [7]: ArunA_CellTiter_hNC: Viability Assessment in the ArunA Biomedical's Oris Neural Crest (hNC) Cell Migration Assay (AID 2283752). Put shortly: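 Human H9-derived neural crest cells plated on Matrigel (60,000/well) with LIF and bFGF, incubated 16 h, then exposed 72 h to chemical in test medium. Viability measured with CellTiter Aqueous One reagent; loss of signal versus DMSO.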

Assay [8] in a line: ArunA_CellTiter_hNP: Viability Assessment in the ArunA Biomedical's Oris Neural Crest (hNC) Cell Migration Assay (AID 2283753). Put shortly:
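H9-derived hNP1 neuroprogenitors, 60,000/well on Matrigel, cultured 16 h, then 72 h chemical exposure in test medium. Cell titer via CellTiter Aqueous One; positive-direction fit vs DMSO.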

The nature of assay [9]: ArunA_Migration_hNP: ArunA Biomedical's Oris Neuroprogenitor (hNP) Cell Migration Assay (AID 2283754). Put shortly: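 Human H9-derived hNP1 neuroprogenitors on Matrigel with LIF/bFGF, plated around seeding stoppers for 16 h at 37C; stoppers removed at start of 72 h chemical exposure. Calcein-AM staining, fluorescence 494/517 nm in detection zone; loss-of-signal vs DMSO; cytochalasin D control.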

Assay [10] is described as follows: ArunA_Migration_hNC: ArunA Biomedical's Oris Neural Crest (hNC) Cell Migration Assay (AID 2283755). The gist of the method: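 Human H9-derived neural crest stem cells, 60,000/well on Matrigel, 16 h at 37C, then 72 h chemical exposure after seeding-stopper removal. Migration into detection zone read as calcein-AM fluorescence (ex494/em517), relative to DMSO.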
Assay [11] is described as follows: ArunA_NOG_NucleusCount: ArunA Biomedical's Neurite Outgrowth (NOG) Assay for Nucleus Count (AID 2283756). The gist of the method:
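Human H9-derived differentiated neurons were exposed for 48 h right after seeding. Hoechst-stained nuclei gated by size and intensity were counted by automated high-content imaging as viable neurons. Loss of signal vs DMSO.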

Assay [12] in a line: ArunA_NOG_BranchPointsPerNeurite: ArunA Biomedical's Neurite Outgrowth (NOG) Assay for Branch Points Per Neurite (AID 2283759). Put shortly:
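Automated image analysis traced neurites (processes >10 um) from valid cell bodies after Hoechst and βIII-tubulin staining. hNN cells from H9 embryonic stem cells, 48 h exposure. Fitted bidirectionally against DMSO.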

Luciferin 4-monooxygenase (Photinus pyralis), sequence (P08659 whole entry, looked up): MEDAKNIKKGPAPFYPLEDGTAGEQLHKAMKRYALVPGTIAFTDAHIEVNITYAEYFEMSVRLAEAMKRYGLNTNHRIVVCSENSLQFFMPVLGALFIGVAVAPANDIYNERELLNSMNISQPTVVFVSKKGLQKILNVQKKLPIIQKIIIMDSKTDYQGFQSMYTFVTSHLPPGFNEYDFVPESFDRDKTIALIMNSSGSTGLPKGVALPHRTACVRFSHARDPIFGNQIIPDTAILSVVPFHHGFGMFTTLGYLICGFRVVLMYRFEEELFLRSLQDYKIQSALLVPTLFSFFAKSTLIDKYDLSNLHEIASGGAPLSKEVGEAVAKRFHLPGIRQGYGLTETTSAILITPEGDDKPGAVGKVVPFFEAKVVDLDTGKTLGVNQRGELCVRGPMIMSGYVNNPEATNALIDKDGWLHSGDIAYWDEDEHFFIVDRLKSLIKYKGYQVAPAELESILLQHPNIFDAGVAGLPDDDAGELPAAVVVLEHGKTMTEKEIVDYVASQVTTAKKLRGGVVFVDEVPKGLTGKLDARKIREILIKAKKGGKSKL

As for `CCOC(=O)CC(SP(=O)(OC)OC)C(=O)OCC` (stereo not drawn), the result in [1], in [2], in assay [3], in [4] and in assay [5] was inactive.

In general, AC50 refers to the midpoint of the concentration-response curve, whichever way the signal moves. As for `CCc1cccc(CC)c1N(COC)C(=O)CCl`, the AC50 in [1] is 27.6 µM (active); in assay [4] it was 50 µM (active); in assay [5], 50 µM (active).

As to `CCNc1nc(Cl)nc(NC(C)(C)C#N)n1`, the call in assay [6] and in assay [1] was inactive. Further, the AC50 in assay [5] is 27 µM (active).

With `CC(=NC#N)N(C)Cc1ccc(Cl)nc1`, the compound was called inactive in assay [1], in [4] and in assay [5].

Take `CNC(=O)ON=C(C)SC`: the compound was called inactive in [6], in assay [1], in assay [4] and in assay [5].

For `Nc1c(Cl)cc([N+](=O)[O-])cc1Cl`, the AC50 in assay [1] was 93.6 µM (active); in assay [4], 58.4 µM (active); in assay [5], 50 µM (active).

As for `CCC(=NOC/C=C/Cl)C1=C(O)CC(C2CCOCC2)CC1=O` (stereo not drawn), the result in assay [1], in [3] and in assay [4] was inactive.

As to `S=C1NCCN1`, the outcome in assay [1], in [7], in assay [8], in [9], in [10] and in [11] was inactive. Further, the outcome in assay [12], in [4] and in [5] was inactive. For the same compound, the AC50 in assay [3] is 1.9 µM (active).

On to `Nc1nc(N)nc(NC2CC2)n1`, for which the call in [6], in [1] and in assay [5] was inactive.

Consider `CC(C)=CC1C(C(=O)OCN2C(=O)C3=C(CCCC3)C2=O)C1(C)C` (stereo not drawn), for which the result in assay [1] was inactive. In addition, the AC50 in [4] was 44 µM (active); in assay [5], 48.1 µM (active).

For the compound `CCOP(=S)(Oc1cnc(C(C)(C)C)nc1)OC(C)C` (stereo not drawn), the result in assay [1] was inactive. Further, the AC50 in assay [3] was 61.8 µM (active); in assay [4], 46.3 µM (active); in assay [5] it was 50 µM (active).

Take `COP(=O)(OC)SCn1c(=O)oc2cc(Cl)cnc21`: the compound was classed as inactive in assay [1] and in [3]. Also, the AC50 is 23.7 µM (active) in [4] and 17.2 µM (active) in assay [5].

`CON=C(C(=O)OC)c1ccccc1CON=C(C)c1cccc(C(F)(F)F)c1`: the compound was called inactive in assay [1]. Further, the figures for the AC50 in [4] and in assay [5] were 26.4 µM (active) and 14.5 µM (active), respectively.

`CC(Oc1cccc(Cl)c1)C(=O)O` (stereo not drawn): the outcome in [1] and in assay [5] was inactive.

As for `CCCCN(CC)c1c([N+](=O)[O-])cc(C(F)(F)F)cc1[N+](=O)[O-]`, the call in assay [6] and in [1] was inactive. Moreover, the AC50 in assay [4] was 60.9 µM (active); in [5] it was 43.8 µM (active).

`CCOP(=O)(SC(C)CC)N1CCSC1=O` (stereo not drawn): the outcome in assay [1], in assay [3] and in assay [5] was inactive.

Take `CCCCSP(=O)(SCCCC)SCCCC`: in assay [1], the compound was called inactive. The values for the AC50 in [4] and in assay [5] were 78.1 µM (active) and 67.1 µM (active), respectively.

Turning to `CN1COCN(Cc2cnc(Cl)s2)C1=N[N+](=O)[O-]`, the call in assay [1] and in [5] was inactive.

`COP(=O)(OC)C(O)C(Cl)(Cl)Cl` (stereo not drawn): the outcome in [1] and in assay [4] was inactive. In addition, the AC50 in assay [5] was 50 µM (active).

For the compound `C[N+]1(C)CCCCC1`, the compound was classed as inactive in [1], in assay [4] and in assay [5].

As for `O=c1ccc(=O)[nH][nH]1`, the compound was classed as inactive in [1] and in assay [3].
